{"source": "PubChem BioAssay AID651551", "about": "(Sanford-Burnham Center for Chemical Genomics, 2012)", "data": [{"molecular_target": "PEG-3 (UniProt Q6IN02)", "experiment": "GAPDH versus PEG-3 reporter suppression – cell-based, luminescence, counter-screen for PEG-3 promoter inhibitor project, SAR follow-up (AID 651551)", "conditions": "HeLa PEG-Prom / GAPDH luciferase reporter, 6 or 24 h, run 2, 6 h; at 99 µM (top of the series)", "units": {"inhibition % (higher = more inhibition)": "%"}, "values": [{"smiles": "COc1ccc(Cl)cc1Nc1nc(-c2sc(NC(=O)c3ccccc3)nc2C)cs1", "inhibition % (higher = more inhibition)": 42.5}, {"smiles": "Cc1nc(NC(=O)c2ccccc2)sc1-c1csc(Nc2cccc(Cl)c2C)n1", "inhibition % (higher = more inhibition)": 32.8}, {"smiles": "CCn1cc(C(=O)NCc2ccco2)c(=O)c2cc(S(=O)(=O)N3CCCC3)ccc21", "inhibition % (higher = more inhibition)": -0.291}, {"smiles": "COc1ccc(-n2nc(C(=O)NCC(=O)Nc3ccc(OC)c(OC)c3)c3ccccc3c2=O)cc1", "inhibition % (higher = more inhibition)": 13.5}, {"smiles": "CCCn1nc(C(=O)Nc2nc(-c3ccncc3)cs2)c2ccccc2c1=O", "inhibition % (higher = more inhibition)": 7.03}, {"smiles": "Cc1cc(NC(=O)c2ccccc2)n(-c2nc3ccccc3[nH]2)n1", "inhibition % (higher = more inhibition)": 17.6}, {"smiles": "COCCCNC(=O)c1ccc(Cn2c(=O)c3ccccc3n(Cc3ccccc3C#N)c2=O)cc1", "inhibition % (higher = more inhibition)": 23.2}, {"smiles": "Cc1cc(NC(=O)c2ccccc2C(F)(F)F)n(-c2nc3ccccc3[nH]2)n1", "inhibition % (higher = more inhibition)": 88.2}, {"smiles": "COc1ccc(-n2nc(C(=O)NCC(=O)Nc3cc(OC)c(OC)c(OC)c3)c3ccccc3c2=O)cc1OC", "inhibition % (higher = more inhibition)": 9.37}, {"smiles": "Cc1cc(NC(=O)c2cccc(C)c2C)n(-c2nc3ccccc3[nH]2)n1", "inhibition % (higher = more inhibition)": 16.4}, {"smiles": "CCCn1nc(C(=O)Nc2nc(-c3ccccn3)cs2)c2ccccc2c1=O", "inhibition % (higher = more inhibition)": 44.6}, {"smiles": "O=C(Nc1nc(-c2ccccc2)cs1)c1nn(-c2ccccc2)c(=O)c2ccccc12", "inhibition % (higher = more inhibition)": 3.85}, {"smiles": "Cc1cc(NC(=O)c2ccccc2C)n(-c2nc3ccccc3[nH]2)n1", "inhibition % (higher = more inhibition)": 41.1}, {"smiles": "COc1ccccc1Nc1nc(-c2sc(NC(=O)c3ccco3)nc2C)cs1", "inhibition % (higher = more inhibition)": -0.291}, {"smiles": "Cc1ccc(Cl)cc1Nc1nc(-c2sc(NC(=O)c3ccco3)nc2C)cs1", "inhibition % (higher = more inhibition)": 37}, {"smiles": "Cc1nc(NC(=O)c2ccccc2)sc1-c1csc(Nc2ccccc2Cl)n1", "inhibition % (higher = more inhibition)": 7.99}, {"smiles": "Cc1cc(NC(=O)c2ccccc2)n(-c2nc3ccccc3n2C)n1", "inhibition % (higher = more inhibition)": 38.3}, {"smiles": "Cc1nc(NC(=O)c2ccccc2)sc1-c1csc(Nc2ccccc2)n1", "inhibition % (higher = more inhibition)": 5.23}, {"smiles": "CCCn1nc(C(=O)Nc2nc3ccccc3s2)c2ccccc2c1=O", "inhibition % (higher = more inhibition)": 21.8}, {"smiles": "O=C(Nc1nc2ccccc2s1)c1nn(-c2ccccc2)c(=O)c2ccccc12", "inhibition % (higher = more inhibition)": -4.43}, {"smiles": "CCn1nc(C(=O)Nc2nc(-c3ccccn3)cs2)c2ccccc2c1=O", "inhibition % (higher = more inhibition)": 39.9}, {"smiles": "COc1ccc(-n2nc(C(=O)NCC(=O)Nc3cccc(OC)c3)c3ccccc3c2=O)cc1", "inhibition % (higher = more inhibition)": 2.47}, {"smiles": "O=C(Nc1nccs1)c1nn(-c2ccccc2)c(=O)c2ccccc12", "inhibition % (higher = more inhibition)": 28.7}]}]}
